Measured values taken from PubChem BioAssay.
Calls of active or inactive are those of the source.

Legend:
Albumin (Bos taurus) = Albumin (Bos taurus) (UniProt P02769); assay: compounds binding labelled BSA control protein – biochemical, small-molecule microarray, Alexa647 label, 635/667 nm fluorescence, artefact control for SMM control protein annotation, profiling panel (AID 1118); conditions: BSA-A647 binding, fluorescence 635 nm, higher = more signal;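 note: score merges 667 nm emission intensity and signal-to-noise per printed compound spot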
[1] = probe aXIP binding to arrayed compounds – biochemical, NeuroSMM set, 635/667 nm fluorescence, primary screen (AID 1119); conditions: small-molecule microarray, higher = more signal, called active from +8 up or from −8 down;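 note: probe is the protein aXip251-270 applied at 1 µg/mL to compound-printed slides; binding of probe to printed compounds measured as 667 nm fluorescence plus signal to noise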
[2] = probe aNOTCH3 binding on compound microarray – biochemical, small-molecule microarray, 635/667 nm fluorescence, primary screen (AID 1120); conditions: higher = more signal;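 note: probe is a biotin-tagged antibody raised against NOTCH3 rather than NOTCH3 protein; score merges spot fluorescence near 667 nm with spot signal to noise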
[3] = probe aNOTCH2 binding on compound microarray – biochemical, small-molecule microarray, 635/667 nm fluorescence, primary screen (AID 1121); conditions: higher = more signal;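 note: score merges feature fluorescence read at 667 nm with its signal to noise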
[4] = biological target: Carbonic anhydrase 2 (Homo sapiens) (UniProt P00918); assay: compounds binding carbonic anhydrase 2 – biochemical, small-molecule microarray, Alexa647-labelled CAII, profiling panel (AID 1122); conditions: CAII-A647 binding fluorescence, higher = more signal
[5] = COS7 lysate on small-molecule microarray, probe aHis, 635 nm (AID 1123); conditions: COS7 cell lysate, fluorescence, higher = more signal;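 note: z-score combines 667nm fluorescence intensity with signal-to-noise per printed compound spot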
[6] = probe aLAP1 signal on lysate-treated microarray – cell lysate, small-molecule microarray, COS7 lysate, primary screen (AID 1124); conditions: probe aLAP1, fluorescence, higher = more signal;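 note: lysate comes from COS7 cells expressing LAP1 and is applied at 0.3 µg/mL; score merges spot fluorescence near 667 nm with signal-to-noise over triplicate slides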
Sam68 (KHDRBS1) = assay: compounds binding KHDRBS1 protein – biochemical, small-molecule microarray, 635 nm fluorescence, primary screen (AID 1125); conditions: higher = more signal;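 note: score merges 667 nm channel intensity with signal to noise over triplicate slides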
[7] = system: Chordin-like protein 2 (CHRDL2); assay: compounds binding chordin-like 2 – biochemical, small-molecule microarray, 635 nm fluorescence, primary screen (AID 1126); conditions: fluorescence 635 nm, higher = more signal;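 note: printed compound slides probed with Chrdl2 protein at 4 µg/mL for 1 h at 4 C; score merges 667 nm emission intensity with signal to noise over three replicate slides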
[8] = biological target: Concanavalin-A (Canavalia ensiformis) (UniProt P02866); assay: compounds binding concanavalin A lectin – biochemical, small-molecule microarray, Alexa647 label, 635 nm, artefact control for SMM control protein annotation, primary screen (AID 1127); conditions: ConA-A647 binding fluorescence, higher = more signal;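 note: z combines 667 nm emission intensity with signal-to-noise across three replicate slides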
[9] = compounds binding Alexa647 anti-His antibody – biochemical, small-molecule microarray, 635 nm fluorescence, artefact control for SMM control protein annotation, primary screen (AID 1128); conditions: higher = more signal;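 note: score merges feature fluorescence with signal-to-noise for each printed compound spot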
[10] = system: Human papillomavirus type 1a E7 protein (residues 1-88); assay: HPV1a E7 small-molecule binders, primary screen, biochemical, small-molecule microarray, residues 1-88, 635 nm (AID 1129); conditions: small-molecule microarray binding, fluorescence 635 nm; higher = more signal
[11] = biological target: Focal adhesion kinase 1 (Homo sapiens) (UniProt Q05397); assay: PTK2 protein binding on printed compound slides – biochemical, small-molecule microarray, 635/667 nm fluorescence, BSA, DTT, primary screen (AID 1130); conditions: 635 nm fluorescence, higher = more signal;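 note: composite of spot emission at 667 nm and signal to noise over triplicate slides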
[12] = system: Fibrinogen (Alexa647-labelled); assay: Alexa647-fibrinogen binding to printed small molecules – biochemical, small-molecule microarray, 635/667 nm fluorescence, artefact control for SMM control-protein annotation, profiling panel (AID 1131); conditions: fibrinogen-A647 binding fluorescence, higher = more signal;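 note: z-score merges 667 nm fluorescence with per-spot signal-to-noise over triplicate slides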
[13] = biological target: Follistatin (Homo sapiens) (UniProt P19883); assay: FST protein binding to printed compounds – biochemical, small-molecule microarray, 635/667 nm fluorescence, primary screen (AID 1132); conditions: 635 nm fluorescence, higher = more signal
[14] = biological target: Fibroblast growth factor 2 (Homo sapiens) (UniProt P09038); assay: basic fibroblast growth factor binding to printed compounds – biochemical, small-molecule microarray, 635/667 nm fluorescence, primary screen (AID 1133); conditions: FGF2, fluorescence 635/667, higher = more signal
[15] = JC-1 mitochondrial potential readout, lung cancer cells – cell-based, A549, JC-1 fluorescence, basal, 24 h, 100 nL, profiling panel (AID 1138); conditions: higher = more signal;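 note: A549 lung adenocarcinoma cells under basal conditions with no added stimulus; test concentration not given here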
Lefty1 = Lefty1 protein binding to printed compounds – biochemical, small-molecule microarray, 635/667 nm fluorescence, primary screen (AID 1139); conditions: fluorescence 635/667, higher = more signal
[16] = system: wheat germ agglutinin (Triticum aestivum), Alexa647-labelled; assay: Alexa647-WGA lectin binding to printed small molecules – biochemical, small-molecule microarray, 635/667 nm fluorescence, artefact control for SMM control-protein annotation, profiling panel (AID 1140); conditions: WGA-A647 binding, 635 nm fluorescence, higher = more signal;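 note: score merges 667 nm feature emission with signal to noise over triplicate slides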
[17] = biological target: Luciferin 4-monooxygenase (Photinus pyralis) (UniProt P08659); assay: inhibition of purified Photinus pyralis luciferase – biochemical, luminescence, purified enzyme, 2006 set, primary screen (AID 1141); conditions: purified firefly luciferase, SteadyGlo luminescence, 30 min; higher = more signal, called active from +8 up or from −8 down;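 note: cell-free assay with purified firefly luciferase at 100 ng per well in PBS; test concentration not given here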
Chain of Luciferin 4-monooxygenase (Photinus pyralis) (P08659 whole entry, looked up): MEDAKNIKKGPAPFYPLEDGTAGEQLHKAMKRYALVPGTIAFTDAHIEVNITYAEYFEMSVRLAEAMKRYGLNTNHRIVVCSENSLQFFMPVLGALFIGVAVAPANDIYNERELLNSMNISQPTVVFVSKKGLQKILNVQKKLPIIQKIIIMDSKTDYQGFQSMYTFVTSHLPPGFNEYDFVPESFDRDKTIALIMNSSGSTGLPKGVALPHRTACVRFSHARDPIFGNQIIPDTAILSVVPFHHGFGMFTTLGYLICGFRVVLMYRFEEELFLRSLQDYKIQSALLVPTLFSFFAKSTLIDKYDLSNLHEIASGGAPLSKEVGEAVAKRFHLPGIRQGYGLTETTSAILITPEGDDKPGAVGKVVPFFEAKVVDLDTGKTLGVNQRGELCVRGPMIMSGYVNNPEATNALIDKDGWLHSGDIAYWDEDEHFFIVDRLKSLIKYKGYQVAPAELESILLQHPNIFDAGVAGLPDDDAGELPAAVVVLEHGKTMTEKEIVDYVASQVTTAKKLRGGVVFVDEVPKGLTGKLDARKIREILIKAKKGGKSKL

Chain of Focal adhesion kinase 1 (Homo sapiens) (Q05397 whole entry, looked up): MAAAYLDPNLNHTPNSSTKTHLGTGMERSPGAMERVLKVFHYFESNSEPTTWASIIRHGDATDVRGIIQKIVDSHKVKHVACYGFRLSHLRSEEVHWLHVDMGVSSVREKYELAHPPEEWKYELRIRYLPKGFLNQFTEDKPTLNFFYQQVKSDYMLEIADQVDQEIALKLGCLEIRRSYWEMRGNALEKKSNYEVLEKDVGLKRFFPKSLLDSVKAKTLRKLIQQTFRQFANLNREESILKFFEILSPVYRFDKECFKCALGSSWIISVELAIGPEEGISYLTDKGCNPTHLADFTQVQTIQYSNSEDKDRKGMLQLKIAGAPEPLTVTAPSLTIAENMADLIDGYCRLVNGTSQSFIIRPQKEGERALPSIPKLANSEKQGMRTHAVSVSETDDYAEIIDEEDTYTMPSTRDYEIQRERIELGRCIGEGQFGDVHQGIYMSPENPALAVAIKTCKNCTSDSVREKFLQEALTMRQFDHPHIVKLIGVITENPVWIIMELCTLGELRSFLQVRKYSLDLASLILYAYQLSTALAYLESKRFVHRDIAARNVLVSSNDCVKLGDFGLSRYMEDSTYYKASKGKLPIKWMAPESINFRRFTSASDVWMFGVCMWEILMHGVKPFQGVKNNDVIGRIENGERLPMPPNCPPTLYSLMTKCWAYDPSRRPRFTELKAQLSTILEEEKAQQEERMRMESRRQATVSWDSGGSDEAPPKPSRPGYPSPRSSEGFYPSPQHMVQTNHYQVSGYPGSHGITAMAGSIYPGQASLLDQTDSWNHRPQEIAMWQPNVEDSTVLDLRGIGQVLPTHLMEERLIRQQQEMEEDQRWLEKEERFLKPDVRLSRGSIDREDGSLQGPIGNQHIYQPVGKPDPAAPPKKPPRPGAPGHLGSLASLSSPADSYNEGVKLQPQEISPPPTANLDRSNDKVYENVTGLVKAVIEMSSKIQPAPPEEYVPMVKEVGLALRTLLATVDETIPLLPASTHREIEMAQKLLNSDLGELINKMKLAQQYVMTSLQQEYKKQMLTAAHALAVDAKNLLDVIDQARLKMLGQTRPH
Chain of Fibroblast growth factor 2 (Homo sapiens) (P09038 whole entry, looked up): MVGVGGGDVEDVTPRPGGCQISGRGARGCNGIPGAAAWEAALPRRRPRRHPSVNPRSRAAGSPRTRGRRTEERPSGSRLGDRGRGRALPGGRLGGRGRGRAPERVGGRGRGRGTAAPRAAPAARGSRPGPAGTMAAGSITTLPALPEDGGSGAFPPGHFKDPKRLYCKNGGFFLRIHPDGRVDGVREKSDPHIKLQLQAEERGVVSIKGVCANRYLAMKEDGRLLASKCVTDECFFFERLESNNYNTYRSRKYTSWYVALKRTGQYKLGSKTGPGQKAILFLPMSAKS
Chain of Concanavalin-A (Canavalia ensiformis) (P02866 whole entry, looked up): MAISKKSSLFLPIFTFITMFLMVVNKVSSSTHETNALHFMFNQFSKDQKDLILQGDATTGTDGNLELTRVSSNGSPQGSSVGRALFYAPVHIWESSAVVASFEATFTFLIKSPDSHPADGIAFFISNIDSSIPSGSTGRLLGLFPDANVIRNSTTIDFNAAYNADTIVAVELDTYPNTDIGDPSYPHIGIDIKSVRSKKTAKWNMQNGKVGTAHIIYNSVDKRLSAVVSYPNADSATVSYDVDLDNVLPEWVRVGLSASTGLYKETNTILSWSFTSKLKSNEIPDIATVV
Chain of Albumin (Bos taurus) (P02769 whole entry, looked up): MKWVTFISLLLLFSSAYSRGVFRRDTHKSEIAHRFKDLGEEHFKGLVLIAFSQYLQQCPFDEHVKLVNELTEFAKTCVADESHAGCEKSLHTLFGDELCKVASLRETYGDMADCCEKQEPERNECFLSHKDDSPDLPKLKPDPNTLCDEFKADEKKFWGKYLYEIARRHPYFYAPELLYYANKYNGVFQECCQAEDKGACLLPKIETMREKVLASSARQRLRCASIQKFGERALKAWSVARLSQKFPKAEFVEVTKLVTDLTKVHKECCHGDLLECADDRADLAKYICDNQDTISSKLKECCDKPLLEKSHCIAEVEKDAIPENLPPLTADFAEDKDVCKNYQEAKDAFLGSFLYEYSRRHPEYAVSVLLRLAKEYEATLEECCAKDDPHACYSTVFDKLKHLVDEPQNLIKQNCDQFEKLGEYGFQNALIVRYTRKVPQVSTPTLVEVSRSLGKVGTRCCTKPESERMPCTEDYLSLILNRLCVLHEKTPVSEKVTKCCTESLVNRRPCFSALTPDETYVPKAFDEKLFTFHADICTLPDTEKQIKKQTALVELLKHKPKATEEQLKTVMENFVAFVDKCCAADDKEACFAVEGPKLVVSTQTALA
Chain of Follistatin (Homo sapiens) (P19883 whole entry, looked up): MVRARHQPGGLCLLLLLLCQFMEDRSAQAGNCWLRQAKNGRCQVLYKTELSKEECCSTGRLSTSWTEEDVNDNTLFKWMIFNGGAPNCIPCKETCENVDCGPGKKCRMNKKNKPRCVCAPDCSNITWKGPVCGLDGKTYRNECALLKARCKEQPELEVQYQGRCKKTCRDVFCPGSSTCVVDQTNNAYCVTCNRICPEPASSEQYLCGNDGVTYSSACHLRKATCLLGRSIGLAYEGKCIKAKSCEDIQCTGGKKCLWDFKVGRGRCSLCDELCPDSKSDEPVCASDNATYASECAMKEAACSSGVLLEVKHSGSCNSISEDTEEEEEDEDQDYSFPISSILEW

Row | SMILES | composite z-score (Albumin (Bos taurus)) | composite Z-score [1] | composite z-score [2] | composite z-score [3] | composite z-score [4] | composite z-score [5] | composite z-score [6] | composite z-score (Sam68 (KHDRBS1)) | composite z-score [7] | composite z-score [8] | composite z-score [9] | composite z-score [10] | composite z-score [11] | composite z-score [12] | composite z-score [13] | composite z-score [14] | z-score [15] | composite z-score (Lefty1) | composite z-score [16] | z-score [17]
1 | C=C(CCCC)/C(=C/C[C@H](OC(=O)c1ccncc1)c1ccc(OCCO)cc1)c1cnc2ccccc2c1 | 0.667 | -0.0072 (inactive) | 0.0533 | -0.0891 | 0.755 | 1.74 | 0.111 | 1.31 | 1.11 | 1.13 | 2.06 | 1.23 | 0.525 | 0.892 | 1.28 | 1.02 | 2.39 | 1.27 | 1.36 | -1.83 (inactive)
2 | COCCOC(=O)N1C(=O)[C@@]2(c3cc(C#CCC(C(=O)OC)C(=O)OC)ccc31)[C@H](C(=O)Nc1nc3ccccc3s1)[C@H]1C(=O)O[C@H](c3ccccc3)[C@H](c3ccccc3)N1[C@@H]2c1ccc(O)cc1 | 0.268 | 0.247 (inactive) | 0.512 | -0.0282 | 0.279 | 1.13 | 0.705 | 1.3 | 1.07 | 1.04 | 0.777 | 1.21 | 0.235 | 0.461 | 1.3 | 1.46 | -2.26 | 1.29 | 0.762 | 0.258 (inactive)
3 | O=C(NCC(O)CO)C1N=C(c2ccc(OCCCO)cc2)N(c2ccccc2)O1 (stereo not given) | -0.138 | -0.226 (inactive) | -0.0996 | 0.162 | 0.821 | 0.0043 | 1.04 | 1 | 0.157 | 0.53 | 0.703 | 0.697 | -0.102 | 0.0565 | 1.38 | 1.32 | 0.42 | 0.876 | 0.471 | -10.9 (active)
4 | COc1ccc(C(O)C2C=CC3C(=O)N(c4ccccc4)C(=O)C3N2Nc2ccc(C#N)cc2)cc1OCc1ccccc1 (stereo not given) | 1.06 | -0.502 (inactive) | 0.291 | 0.131 | 0.634 | 2.01 | 1.17 | 1.3 | -0.333 | 1.1 | 1.86 | 1.21 | 1.3 | 0.506 | 0.636 | -0.529 | 0.399 | -0.56 | 1.15 | 0.188 (inactive)
5 | COc1ccc(C(=O)Nc2cccc(CN3C(=O)[C@@]4(O[C@@H](CC(=O)N5CCC[C@H]5CO)[C@H]([Si](C)(C)c5ccc(OC)cc5)[C@H]4C)c4ccccc43)c2)cc1 | 0.343 | -0.0697 (inactive) | 0.0305 | -0.11 | 0.531 | 1.75 | -0.19 | 1.34 | 0.862 | 1.17 | 1.39 | 1.03 | 0.988 | 0.875 | 1.08 | 1.1 | 1.53 | 0.703 | 0.7 | -0.599 (inactive)
